In PubChem BioAssay (NCI):
The panel holds about 83,000 compounds, 20% with a hit somewhere; the sample as a whole holds those more often.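 Method: cells in 96-well plates; compound added at one concentration; 48 h incubation; percent growth measured; values under 10 scored active.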 Calls of active or inactive are those of the source.

tested on: OVCAR-8 ovarian; assay: NCI-60 one-dose screen, 48 h (100 = growth as untreated, 0 = no growth, -100 = all killed); conditions: 10 µM unless noted

Which growth does the source give for `O=C(Nc1cccnc1Nc1ccc(Cl)cc1)c1cn(Cc2cccc(Oc3ccccc3)c2)nn1` here?
Its growth is 53.8% (inactive).

How did the growth turn out when `C1CCC(N2CN3c4nonc4N4CN(C5CCCCC5)CN5c6nonc6N(C2)C3C45)CC1` (centres undefined) was run?
Its growth is 95.5% (inactive).

Which growth does the source give for `N#Cc1c(-c2ccc(Br)cc2)nc2c(N=Nc3ccc(S(N)(=O)=O)cc3)c(N)nn2c1N` here?
The growth was 46.6% (inactive).

`COc1cc(/C=C/C(=O)c2cc(OC)c(OC)c(OC)c2)ccc1Oc1nc2c(c(=O)n(C)c(=O)n2C)n1C` was tested. Which growth did it give?
Its growth is 10.7% (inactive).

With `CC1(/C=C/c2ccc(-c3ccccc3)cc2)CCn2cnc3ncnc(c32)N1O` (centres undefined) as the compound, how does the growth read?
The growth was 25.7% (inactive).

`CCCc1cc(=O)oc2c(C(=O)CC(C)C)c(O)c(CC=C(C)C)c(O)c12` was tested. Which growth did it give?
Its growth is 22.3% (inactive).

Which growth does the source give for `CS(=O)(=O)Nc1cc(-c2ccc3ncnc(Nc4ccc(OCc5ccccn5)c(Cl)c4)c3c2)cnc1Cl` here?
The growth was 14.4% (inactive).

For `CCN1CCN(CCNc2nccc(-c3c(-c4ccc(F)c(O)c4)nc4occn34)n2)S1(=O)=O`, which growth is on record?
The growth was 11.7% (inactive).

Which growth does the source give for `COc1ccc(C2[C@@H](Cl)C(=O)N2c2cc(OC)c(OC)c(OC)c2)cc1Cl` (some centres undefined) here?
Its growth is 9.75% (active).

Which growth does the source give for `CN1CCN(Cc2ccc(NC(=O)c3cncc(C#Cc4cnc(N)cc4C#N)c3)cc2C(F)(F)F)CC1` here?
The growth was 22.6% (inactive).

For `CN(C)c1ccc([C@@H](C(=O)Nc2cccc([N+](=O)[O-])c2)N(C(=O)c2cc3ccccc3[nH]2)c2cccc([N+](=O)[O-])c2)cc1`, which growth is on record?
The growth was 93.3% (inactive).

`c1cc(OCCN2CCCCC2)ccc1CNc1ccc2nc(CCC3CCCCC3)[nH]c2c1` was tested. Which growth did it give?
Its growth is 36.6% (inactive).

Which growth does the source give for `Cc1[nH]n(-c2cccc(Cl)c2)c(=O)c1/C=C1\C=c2ccccc2=CC1=O` here?
The growth was 22.3% (inactive).

Which growth does the source give for `CC(C)(C)OC(=O)CN1CCc2c(sc3ncnc(N4CCN(c5ccc(F)cc5)CC4)c23)C1` here?
Its growth is 73.2% (inactive).

For `Cc1ccc2c(c1)sc1nc(-c3c[nH]c4ccccc34)c(Nc3ccccc3)n12`, which growth is on record?
Its growth is 104% (inactive).

`Cn1c(C#N)ccc1-c1ccc(F)c(NC(=O)c2ccc(F)cc2)c1` was tested. Which growth did it give?
The growth was 95.4% (inactive).

With `CCOC(=O)C1=C(CC(O)c2ccc(OC)cc2OC)NC(=O)NC1c1ccccc1` (centres undefined) as the compound, how does the growth read?
Its growth is 109% (inactive).

`CCSc1ccnc(N)n1` was tested. Which growth did it give?
The growth was 108% (inactive).

How did the growth turn out when `Cc1ccc(S(=O)(=O)c2nc(-c3ccccc3)oc2SCC(N)=O)cc1` was run?
The growth was 111% (inactive).

For `CN(C)c1ccc(/C=N\NC(=O)c2ccc3nc(-c4ccc(Cl)cc4)[nH]c3c2)cc1`, which growth is on record?
The growth was 51.3% (inactive).

For `CCOC(=O)C1=C(c2ccccc2)N=C2N(c3ccccc3)N=C(C(C)=O)N2C1c1ccc(F)cc1` (centres undefined), which growth is on record?
Its growth is 99.3% (inactive).

How did the growth turn out when `CN(C)Cc1ccc(NC(=O)c2cncc(C#Cc3cnc(N)c4ncccc34)c2)cc1C(F)(F)F` was run?
Its growth is -32.8% (active).

How did the growth turn out when `CCN(CC)CCn1c2ccc(OC)cc2c2sc3cc(O)ccc3c(=O)c21` was run?
Its growth is 30.7% (inactive).

With `Cc1cc(=O)oc2cc(Oc3nc(Br)cn4c(Br)cnc34)ccc12` as the compound, how does the growth read?
Its growth is 64.7% (inactive).

How did the growth turn out when `Nc1[nH]nc2nc(-c3ccccc3)n3c4ccccc4nc3c12` was run?
Its growth is 98.8% (inactive).

Which growth does the source give for `O=[N+]([O-])c1ccccc1Sc1ccccc1[N+](=O)[O-]` here?
The growth was 102% (inactive).

Which growth does the source give for `CC1(C)N=C(N)N=C(N)N1c1ccc(S(=O)(=O)Nc2nccs2)cc1` here?
Its growth is 104% (inactive).

`c1ccc(-c2ccc3c(c2)C2(CCNCC2)CN3)cc1` was tested. Which growth did it give?
Its growth is 99.2% (inactive).

Which growth does the source give for `CCOC(=O)/C=C1\S/C(=N\Nc2cc(=O)[nH]c3ccc(Br)cc23)N(c2ccccc2)C1=O` here?
Its growth is 72.2% (inactive).

`COc1ccc(C2CC(n3ccnc3)c3cc(OC)c(OC)c(OC)c32)cc1O` (centres undefined) was tested. Which growth did it give?
Its growth is 89.2% (inactive).

Which growth does the source give for `COC(=O)c1c2c(c[n+]([O-])c1C)C(=O)C=C(NCc1ccccc1)C2=O` here?
Its growth is -60.4% (active).

With `COc1ccc2c(c1)c(-c1nc(-c3ccc4ccccc4c3)cs1)cn2C` as the compound, how does the growth read?
The growth was 95.3% (inactive).

With `Cc1ccc2c(c1)nc(C)n2-c1ncnc2c1CC(C)c1cc(O)ccc1N2C` (centres undefined) as the compound, how does the growth read?
The growth was 40.6% (inactive).

Which growth does the source give for `Cc1cc(N2CCN(CC(=O)Nc3ccc4c(ccn4Cc4ccccc4)c3)CC2)nc(N2CCOCC2)n1` here?
The growth was 68.2% (inactive).

For `COCCn1cc(-c2csc(-c3c[nH]c4ccc(F)cc34)n2)c2cccnc21`, which growth is on record?
The growth was 34% (inactive).

`Cc1ccc(C(=O)c2ccc(CC(=O)N/N=C/c3cccc(O)c3O)n2C)cc1` was tested. Which growth did it give?
The growth was 38.6% (inactive).

For `CC[C@@H](C(=O)[C@@H](C)[C@@H](O)[C@H](C)[C@@H]1O[C@@H]([C@@H](CC)C(=O)ONC(=O)c2ccccc2O)CC[C@@H]1C)C1O[C@]2(C=CC(=O)[C@]3(CC[C@@](C)([C@H]4CC[C@](O)(CC)[C@H](C)O4)O3)O2)[C@H](C)C[C@@H]1C` (some centres undefined), which growth is on record?
Its growth is 54.9% (inactive).

With `COc1cc(-c2nccc3[nH]c(-c4cccc5[nH]ccc45)nc23)cc(OC)c1OC` as the compound, how does the growth read?
The growth was 18.2% (inactive).

`CC(C)Cc1nc(Nc2ccccc2)[nH]c(=O)c1C#N` was tested. Which growth did it give?
The growth was 64.4% (inactive).
